Structures are written as SMILES. Records with an inconclusive call do not appear. Calls of active or inactive are those of the source.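 Rule for the calls, unless noted: active = GFP response, as percent of the DMSO control, above the screen-wide mean plus 3 SD, about 139; inconclusive = no response measured because the compound's own fluorescence interfered; inactive = the rest.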

Consider five molecules from PubChem BioAssay.

Test [1] is described as follows: yeast TOR pathway RPL19A-GFP modulators, primary screen, cell-based, S. cerevisiae, multiplex flow cytometry (AID 1862; in the data active = percent of DMSO control GFP below about 86%;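 note: lower values mimic rapamycin by blocking the RPL19A rise seen in DMSO cells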). The following applies: S. cerevisiae RPL19A-GFP strain, flow cytometry fluorescence, 3 h; at 10 µM; stronger effect = lower value.
A short description of test [2]: modulators of MEP2-GFP levels in yeast, primary screen, S. cerevisiae, multiplex flow cytometry (AID 1867).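 Note: median GFP channel fluorescence of barcode-gated MEP2-GFP cells measured by flow cytometry.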 To be noted: S. cerevisiae MEP2-GFP strain, 3 h, at 10 µM, stronger effect = higher value, 100% means same as DMSO wells.
Test [3] can be described thus: modulators of CIT2-GFP expression in yeast, primary screen, S. cerevisiae, GFP fusion, multiplex flow cytometry (AID 1870;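 active = percent response above a set limit, the screen-wide mean plus 3 SD, cut at about 130% in these data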;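 note: barcoded CIT2-GFP strain pooled with four other GFP strains with rapamycin as positive control; median GFP fluorescence per well over plate mean of DMSO wells so 100% = DMSO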). To be noted: 3 h, at 10 µM, stronger effect = higher value.
A short description of test [4]: modulators of LAP4-GFP expression in yeast, primary screen, S. cerevisiae, multiplex flow cytometry (AID 1873;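 active = GFP signal, as percent of the solvent control, above the screen mean plus 3 SD, about 149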). To be noted: 3 h, at 10 µM, stronger effect = higher value.
Test [5] in a line: modulators of AGP1-GFP expression in yeast TOR pathway, primary screen, cell-based, multiplex flow cytometry, S. cerevisiae (AID 1887;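 active = GFP signal above the screen-wide mean plus 3 SD, that is over about 124.5% of the solvent control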;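 note: AGP1-GFP fusion strain of S. cerevisiae within a five-strain barcoded multiplex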). The following applies: 3 h, at 10 µM, stronger effect = higher value.
A short description of test [6]: inhibitors of CD8+ T cell-vesicle binding, pilot screen, LFA-1/ICAM-1 modulator project, MLPCN validation set, flow cytometry (AID 2523;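 active = response below a set limit, under 55% cells CD8-positive and vesicle-bound, and CD8 cells' 90th-percentile brightness under 279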;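 for vesicle binding response: mean PE anti-B7-1 fluorescence of CD8+ cells relative to row control; 100% = QL9-loaded vesicles with DMSO vehicle in the same plate row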). The following applies: 2C mouse CD8+ T cells, at 7 µM, stronger effect = lower value; double positive events: measured here: CD8+/vesicle+ event percentage.
The target in test [7] is Integrin beta-1 (Homo sapiens) + Integrin alpha-4 (Homo sapiens) (UniProt P13612+P05556). The test is described as follows: inhibition of HUTS-21 binding to VLA-4, pilot screen, VLA-4 allosteric modulator project, U937 cells, HUTS-21 mAb, flow cytometry, validation set (AID 2674;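 active = inhibition above 50%, about 3 SD of the validation set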;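 note: antibody binding induced by the VLA-4 ligand LDV present at three times its Kd; 0% = LDV ligand with antibody and no compound and 100% = antibody without LDV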). The following applies: HUTS-21 LIBS mAb binding, at 6.7 µM, stronger effect = higher value, binding induced by LDV ligand.
Chain of Integrin beta-1 (Homo sapiens) + Integrin alpha-4 (Homo sapiens) (P05556 whole entry, looked up): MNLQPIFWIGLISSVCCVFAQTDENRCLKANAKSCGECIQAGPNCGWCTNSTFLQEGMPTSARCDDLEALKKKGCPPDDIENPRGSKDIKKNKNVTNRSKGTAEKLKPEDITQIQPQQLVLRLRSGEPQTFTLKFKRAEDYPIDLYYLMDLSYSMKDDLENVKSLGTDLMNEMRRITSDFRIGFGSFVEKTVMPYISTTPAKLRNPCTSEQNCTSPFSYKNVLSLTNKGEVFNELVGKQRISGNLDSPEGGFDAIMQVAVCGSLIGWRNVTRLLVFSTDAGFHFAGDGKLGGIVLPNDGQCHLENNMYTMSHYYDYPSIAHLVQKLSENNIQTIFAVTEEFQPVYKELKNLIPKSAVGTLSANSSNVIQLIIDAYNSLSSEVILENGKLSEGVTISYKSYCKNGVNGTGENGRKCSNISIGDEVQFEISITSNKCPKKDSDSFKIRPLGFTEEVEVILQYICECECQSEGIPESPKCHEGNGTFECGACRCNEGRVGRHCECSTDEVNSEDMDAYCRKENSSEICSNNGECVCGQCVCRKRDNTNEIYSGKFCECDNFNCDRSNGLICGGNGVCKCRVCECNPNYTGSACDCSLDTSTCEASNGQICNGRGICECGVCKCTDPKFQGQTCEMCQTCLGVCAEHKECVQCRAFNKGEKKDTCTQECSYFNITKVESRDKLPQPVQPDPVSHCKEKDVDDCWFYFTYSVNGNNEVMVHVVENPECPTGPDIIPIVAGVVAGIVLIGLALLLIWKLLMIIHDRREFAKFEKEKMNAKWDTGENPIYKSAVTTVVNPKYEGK
Chain of Integrin beta-1 (Homo sapiens) + Integrin alpha-4 (Homo sapiens) (P13612 whole entry, looked up): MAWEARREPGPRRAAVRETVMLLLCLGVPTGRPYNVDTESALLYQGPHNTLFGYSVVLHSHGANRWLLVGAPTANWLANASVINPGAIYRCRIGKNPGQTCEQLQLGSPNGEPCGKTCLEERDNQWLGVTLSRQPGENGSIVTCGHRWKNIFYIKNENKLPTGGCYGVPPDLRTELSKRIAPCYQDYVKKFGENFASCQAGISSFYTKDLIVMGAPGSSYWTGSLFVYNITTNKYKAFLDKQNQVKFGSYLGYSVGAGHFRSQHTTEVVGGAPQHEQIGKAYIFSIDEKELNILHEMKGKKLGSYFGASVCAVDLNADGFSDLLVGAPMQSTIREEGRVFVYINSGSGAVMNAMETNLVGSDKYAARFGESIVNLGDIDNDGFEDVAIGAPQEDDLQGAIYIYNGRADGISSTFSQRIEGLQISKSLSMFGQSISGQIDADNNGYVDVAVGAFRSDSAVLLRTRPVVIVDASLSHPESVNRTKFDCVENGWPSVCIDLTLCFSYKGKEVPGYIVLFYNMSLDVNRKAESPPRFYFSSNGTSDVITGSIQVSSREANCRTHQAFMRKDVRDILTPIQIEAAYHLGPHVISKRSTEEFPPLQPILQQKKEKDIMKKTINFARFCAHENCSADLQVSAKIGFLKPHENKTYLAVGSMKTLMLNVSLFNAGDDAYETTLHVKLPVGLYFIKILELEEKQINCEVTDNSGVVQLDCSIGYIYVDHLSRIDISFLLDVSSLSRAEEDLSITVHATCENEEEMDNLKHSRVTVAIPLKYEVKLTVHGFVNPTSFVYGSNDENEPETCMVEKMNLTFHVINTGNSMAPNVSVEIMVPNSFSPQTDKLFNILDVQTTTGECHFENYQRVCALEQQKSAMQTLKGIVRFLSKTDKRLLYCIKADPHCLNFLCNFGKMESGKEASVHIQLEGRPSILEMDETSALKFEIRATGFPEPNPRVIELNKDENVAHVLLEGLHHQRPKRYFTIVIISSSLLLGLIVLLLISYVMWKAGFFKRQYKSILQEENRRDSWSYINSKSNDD

Test [8] is described as follows: superoxide lowering in aged yeast cells, pilot screen, validation compound set (AID 2706;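 active = superoxide response below 65% of plate, a cut near 3 SD across the whole screen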;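 note: yeast exposed to compound for one week at 30 degrees C before staining; 100% = mean of all compound wells on the same plate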). To be noted: S. cerevisiae aging, superoxide DHE fluorescence; at 10 µM; stronger effect = lower value.
The target in test [9] is Beta-adrenergic receptor kinase 1 (Homo sapiens) (UniProt P25098). The test is described as follows: GRK2 binders displacing RNA aptamer, biochemical, validation, human GRK2, bead flow cytometry (AID 488806;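 active = aptamer binding inhibition above 30%, about 3 SD of noise from non-fluorescent compounds; inactive = inhibition at or below 30%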). The following applies: bead-bound GRK2, FAM-aptamer displacement, at 10 µM, stronger effect = higher value.
Chain of Beta-adrenergic receptor kinase 1 (Homo sapiens) (P25098 whole entry, looked up): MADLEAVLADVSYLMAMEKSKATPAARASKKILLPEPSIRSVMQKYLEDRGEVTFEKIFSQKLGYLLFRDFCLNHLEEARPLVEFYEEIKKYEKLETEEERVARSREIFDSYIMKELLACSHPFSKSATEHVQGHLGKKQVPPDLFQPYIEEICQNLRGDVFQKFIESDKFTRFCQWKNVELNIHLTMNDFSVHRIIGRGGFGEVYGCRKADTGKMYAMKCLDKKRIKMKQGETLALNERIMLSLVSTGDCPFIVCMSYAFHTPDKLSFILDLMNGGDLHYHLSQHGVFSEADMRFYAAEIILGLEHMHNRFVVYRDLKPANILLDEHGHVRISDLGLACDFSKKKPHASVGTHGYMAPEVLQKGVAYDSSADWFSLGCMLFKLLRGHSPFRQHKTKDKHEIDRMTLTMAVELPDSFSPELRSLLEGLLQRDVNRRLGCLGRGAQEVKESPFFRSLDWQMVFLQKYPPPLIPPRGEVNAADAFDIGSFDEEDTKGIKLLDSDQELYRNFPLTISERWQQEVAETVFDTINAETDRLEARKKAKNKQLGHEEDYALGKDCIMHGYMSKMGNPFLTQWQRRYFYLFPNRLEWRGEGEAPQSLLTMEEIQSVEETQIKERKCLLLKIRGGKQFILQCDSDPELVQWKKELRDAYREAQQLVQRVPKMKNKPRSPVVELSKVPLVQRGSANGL
For test [10], the target named is Beta-2 adrenergic receptor (Homo sapiens) (UniProt P07550). The test is described as follows: beta2AR agonists driving receptor internalization, pilot screen, cell-based, FAP fluorogen, flow cytometry, validation set (AID 504459;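 active = percent response above 42, roughly 3 SD of non-fluorescent test compounds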;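 note: agonist-driven loss of surface beta2AR via internalization measured by FAP dye flow cytometry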). The following applies: Am2.2-beta2AR cells, FAP surface receptor flow cytometry; at 10 µM; stronger effect = higher value.
Chain of Beta-2 adrenergic receptor (Homo sapiens) (P07550 whole entry, looked up): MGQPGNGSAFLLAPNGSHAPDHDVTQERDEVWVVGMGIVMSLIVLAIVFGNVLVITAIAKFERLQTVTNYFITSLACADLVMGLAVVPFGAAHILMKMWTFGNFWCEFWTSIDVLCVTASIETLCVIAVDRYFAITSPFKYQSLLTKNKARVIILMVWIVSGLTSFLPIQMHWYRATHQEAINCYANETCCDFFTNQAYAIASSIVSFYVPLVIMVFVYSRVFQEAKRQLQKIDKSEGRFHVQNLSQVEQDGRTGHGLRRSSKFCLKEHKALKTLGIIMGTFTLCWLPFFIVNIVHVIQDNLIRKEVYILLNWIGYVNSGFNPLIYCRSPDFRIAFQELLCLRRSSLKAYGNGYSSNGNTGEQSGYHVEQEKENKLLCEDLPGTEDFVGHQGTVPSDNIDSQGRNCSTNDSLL
Test [11] has as its target AP-2 complex subunit beta (Homo sapiens) (UniProt P63010). The test can be described thus: inhibitors of arrestin peptide binding to AP2, pilot screen, biochemical, validation set, GST-AP2 beads, flow cytometry (AID 504541;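 active = inhibition above 54%, about 3 SD of non-fluorescent compounds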;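 note: AP2 carries R879A mutation and is captured from E. coli lysate; bead-bound FITC arrestin peptide fluorescence measuring arrestin peptide binding to AP2; 0% = DMSO wells and 100% = excess unlabeled arrestin peptide control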). The following applies: FITC arrestin peptide, at 10 µM, stronger effect = higher value, AP2 beta2 appendage fragment, R879A mutant.
Test [12] in a line: yeast V-ATPase proton transport modulators, S. cerevisiae, pHLuorin, HTS validation (AID 504600; in the data active = response above about 15%;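 note: plate controls were DMSO for no effect and reference compound for full effect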). To be noted: S. cerevisiae pHLuorin cytosolic pH, at 10 µM, stronger effect = higher value.
For test [13], the system named is anti-desmoglein-3 scFv antibody binding to human DSG3. The test is described as follows: inhibitors of anti-DSG3 scFv binding to DSG3, pilot screen, biochemical, validation compound set, bead-based, flow cytometry (AID 588368;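 active = binding below the plate cutoff, the plate median minus 3 SD, with a reading above zero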;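 note: signal is the median channel fluorescence of bead-bound GFP antibody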). To be noted: Protein G beads, DSG3-Fc, scFv-GFP binding, at 10 µM, stronger effect = lower value.
Test [14] in a line: inhibitors of fungal efflux pumps CDR1, CDR2, MDR1, pilot screen, validation compound set, multiplex, phenotypic (AID 588506;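 active = efflux inhibition above 0.42, the validation set average plus 4 SD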;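 note: Nile Red retained in cells so higher fluorescence means more efflux inhibition; 0 = negative control wells and 1 = enniatin B 25 µM full block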). To be noted: S. cerevisiae pump-expressing triplex, Nile Red efflux flow cytometry; at 10 µM; stronger effect = higher value; the pumps come from Candida albicans.
The target of test [15] is ATP-binding cassette sub-family B member 6 (Homo sapiens) (UniProt Q9NP58). The test can be described thus: ABCB6 transporter inhibitors, pilot screen, K562-ABCB6 cells, flow cytometry, validation set (AID 588550;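 active = inhibition above the screen-wide mean plus 3 SD, about 51%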;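 note: 0% = DMSO wells and 100% = benzethonium chloride 70 µM positive control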). The following applies: K562-ABCB6 porphyrin accumulation, 1 h, at 10 µM, stronger effect = higher value.
Chain of ATP-binding cassette sub-family B member 6 (Homo sapiens) (Q9NP58 whole entry, looked up): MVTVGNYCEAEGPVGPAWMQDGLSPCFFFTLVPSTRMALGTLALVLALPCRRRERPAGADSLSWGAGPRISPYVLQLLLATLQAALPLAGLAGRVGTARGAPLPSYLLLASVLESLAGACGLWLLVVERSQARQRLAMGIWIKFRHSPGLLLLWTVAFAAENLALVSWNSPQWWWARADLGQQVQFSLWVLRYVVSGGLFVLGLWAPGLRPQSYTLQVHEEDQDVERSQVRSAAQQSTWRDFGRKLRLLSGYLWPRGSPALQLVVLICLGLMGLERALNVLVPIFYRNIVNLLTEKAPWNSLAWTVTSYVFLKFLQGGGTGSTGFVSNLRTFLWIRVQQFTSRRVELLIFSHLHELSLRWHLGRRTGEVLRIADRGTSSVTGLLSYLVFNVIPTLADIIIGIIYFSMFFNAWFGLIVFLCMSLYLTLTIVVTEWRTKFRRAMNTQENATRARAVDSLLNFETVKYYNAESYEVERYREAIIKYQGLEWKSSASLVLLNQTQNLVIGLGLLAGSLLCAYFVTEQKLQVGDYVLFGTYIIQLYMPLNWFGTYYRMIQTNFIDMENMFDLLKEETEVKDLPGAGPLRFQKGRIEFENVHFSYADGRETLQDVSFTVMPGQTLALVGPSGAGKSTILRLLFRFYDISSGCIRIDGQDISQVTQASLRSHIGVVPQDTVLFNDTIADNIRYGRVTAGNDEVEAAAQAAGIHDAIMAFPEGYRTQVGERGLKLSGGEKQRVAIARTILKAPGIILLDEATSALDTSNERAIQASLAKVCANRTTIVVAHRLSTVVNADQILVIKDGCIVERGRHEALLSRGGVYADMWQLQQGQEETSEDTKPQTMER
The nature of test [16]: promoters of myeloid differentiation in arrested cells, primary screen, cell-based, GFP/MAC1 double positive, flow cytometry, validation set (AID 588685;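 active = differentiation response of at least 50%, scaled between solvent and reference control, from cells with both markers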;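 note: compound exposure lasts four days before antibody staining and flow analysis; 0% = DMSO wells and 100% = 5 µM fulvestrant positive control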). The following applies: ER-HoxA9 marrow cells, stronger effect = higher value, normalized: vehicle 0, fulvestrant 100.

Chain of AP-2 complex subunit beta (Homo sapiens) (P63010 whole entry, looked up, the tested form may be a part, one chain of several): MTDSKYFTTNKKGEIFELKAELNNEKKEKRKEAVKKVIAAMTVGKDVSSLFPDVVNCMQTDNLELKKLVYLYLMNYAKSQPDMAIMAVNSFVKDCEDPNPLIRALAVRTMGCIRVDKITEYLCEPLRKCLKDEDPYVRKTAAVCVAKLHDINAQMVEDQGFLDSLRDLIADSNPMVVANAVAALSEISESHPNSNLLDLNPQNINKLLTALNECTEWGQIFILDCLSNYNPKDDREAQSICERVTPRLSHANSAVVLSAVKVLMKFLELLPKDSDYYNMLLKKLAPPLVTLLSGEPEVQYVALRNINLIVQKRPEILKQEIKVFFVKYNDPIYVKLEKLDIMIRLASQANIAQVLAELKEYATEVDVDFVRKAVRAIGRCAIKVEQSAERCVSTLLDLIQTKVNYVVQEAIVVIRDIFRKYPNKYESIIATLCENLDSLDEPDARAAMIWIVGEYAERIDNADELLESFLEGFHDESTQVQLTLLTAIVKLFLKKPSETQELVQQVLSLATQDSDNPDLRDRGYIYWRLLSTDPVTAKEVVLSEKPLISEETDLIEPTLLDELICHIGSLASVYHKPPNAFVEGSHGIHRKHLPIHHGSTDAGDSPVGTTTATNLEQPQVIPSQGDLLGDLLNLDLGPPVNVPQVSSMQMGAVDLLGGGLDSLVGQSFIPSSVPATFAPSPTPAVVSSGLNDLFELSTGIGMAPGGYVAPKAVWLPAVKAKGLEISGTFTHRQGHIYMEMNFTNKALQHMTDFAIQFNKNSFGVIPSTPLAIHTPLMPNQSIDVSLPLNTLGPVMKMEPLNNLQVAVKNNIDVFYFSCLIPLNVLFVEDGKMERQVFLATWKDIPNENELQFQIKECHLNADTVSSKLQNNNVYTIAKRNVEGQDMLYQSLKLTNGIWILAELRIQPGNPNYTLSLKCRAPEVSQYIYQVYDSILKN

`O=C(O)c1cnccn1`: in test [1], the percent of DMSO control GFP is 103% (inactive). In addition, the GFP response vs DMSO in test [2] was 94.7% (inactive); in [4] it was 108% (inactive). For the same molecule, in [3], the percent response of DMSO control was 93.8% (inactive). For the same molecule, the GFP response, % of DMSO in test [5] was 106% (inactive). Also, the double positive events in test [6] came to 65%. In addition, in test [6], the vesicle binding response is 160% (inactive). Also, the inhibition was 21% (inactive) in [7], -5% (inactive) in test [11] and 6% (inactive) in [15]. For the same molecule, the superoxide response (% of plate) in test [8] is 102% (inactive). Also, the aptamer binding inhibition in test [9] was 4% (inactive). In addition, the response was -18.2% (inactive) in [10] and 2.35% (inactive) in [12]. For the same molecule, the binding (% of control) in test [13] is 104% (inactive). In addition, in test [14], the efflux inhibition (fraction of control) was -0.21 (inactive). For the same molecule, the differentiation response in test [16] is -4.99% (inactive).
As for `CC(=O)c1cccc2c(O)c(C3=Nc4ccccc4C3=O)[nH]c12`, the percent of DMSO control GFP in [1] was 88% (inactive). The values for the GFP response vs DMSO in test [2] and in [4] were 118% (inactive) and 85.3% (inactive), respectively. The percent response of DMSO control in [3] is 114% (inactive). For the same molecule, the GFP response, % of DMSO in [5] is 90.8% (inactive). The double positive events in test [6] turned out to be 69.7%. For the same molecule, the vesicle binding response in test [6] was 202% (inactive). For the same molecule, the results for the inhibition in test [7], in [11] and in test [15] were -29.4% (inactive), -5.62% (inactive) and 9% (inactive), respectively. The superoxide response (% of plate) in test [8] is 129% (inactive). The aptamer binding inhibition in test [9] was 4% (inactive). For the same molecule, the response is -1.02% (inactive) in test [10] and 0.43% (inactive) in test [12]. The binding (% of control) in test [13] is 103% (inactive). Moreover, the efflux inhibition (fraction of control) in [14] was 0.23 (inactive). Also, the differentiation response in [16] was 4.91% (inactive).
As to `O=C(O)c1ccc(-c2ccc(O)c(F)c2)cc1`, in test [1], the percent of DMSO control GFP is 105% (inactive). Further, the GFP response vs DMSO in [2] was 105% (inactive); in [4] it was 98% (inactive). In test [3], the percent response of DMSO control is 111% (inactive). Also, in test [5], the GFP response, % of DMSO is 102% (inactive). Also, in test [6], the double positive events was 60%. Moreover, the vesicle binding response in [6] is 4700% (inactive). Besides, the results for the inhibition in test [7], in [11] and in [15] were -1.49% (inactive), -6.99% (inactive) and -1% (inactive), respectively. In addition, in test [8], the superoxide response (% of plate) is 96.3% (inactive). Further, the aptamer binding inhibition in test [9] was -2% (inactive). For the same molecule, the figures for the response in test [10] and in test [12] were -5.66% (inactive) and 3.09% (inactive), respectively. In addition, in test [13], the binding (% of control) is 97.9% (inactive). Also, the efflux inhibition (fraction of control) in test [14] is -0.17 (inactive). In addition, in test [16], the differentiation response is -6.6% (inactive).
As to `CC(C)(C)NCC(O)COc1cccc2c1C[C@H](O)[C@H](O)C2` (stereo not given in full), the percent of DMSO control GFP in [1] is 104% (inactive). For the same molecule, the GFP response vs DMSO in [2] was 108% (inactive); in test [4], 88.1% (inactive). Also, the percent response of DMSO control in [3] is 98.9% (inactive). Further, the GFP response, % of DMSO in test [5] was 98.1% (inactive). Moreover, the double positive events in test [6] was found to be 62.6%. In addition, the vesicle binding response in [6] was 1270% (inactive). Moreover, the inhibition in test [7] is -16% (inactive); in test [11], 55.4% (active); in test [15], 17% (inactive). In addition, the superoxide response (% of plate) in [8] was 104% (inactive). In addition, the aptamer binding inhibition in test [9] is 3% (inactive). The results for the response in [10] and in [12] were 0.85% (inactive) and -3.23% (inactive), respectively. The binding (% of control) in [13] is 99.2% (inactive). In test [14], the efflux inhibition (fraction of control) was 0.05 (inactive). Besides, the differentiation response in [16] is 14.9% (inactive).
As for `O=C(Nc1ccc(C(=O)NC2CCCCC2)cc1)c1cccnc1`, the percent of DMSO control GFP in test [1] was 99.5% (inactive). Moreover, the GFP response vs DMSO in test [2] is 101% (inactive); in test [4], 119% (inactive). For the same molecule, the percent response of DMSO control in test [3] was 107% (inactive). For the same molecule, in [5], the GFP response, % of DMSO is 105% (inactive). The same molecule displayed a double positive events in test [6] of 57.6%. In addition, in test [6], the vesicle binding response is 232% (inactive). In addition, the inhibition in test [7] was -0.43% (inactive); in [11], -15.9% (inactive); in [15] it was 13% (inactive). Also, the superoxide response (% of plate) in test [8] is 113% (inactive). Besides, the aptamer binding inhibition in test [9] was 1% (inactive). In addition, the response in [10] is -3.04% (inactive); in [12], 1.36% (inactive). In addition, the binding (% of control) in test [13] is 95.1% (inactive). The efflux inhibition (fraction of control) in test [14] is -0.17 (inactive). Also, the differentiation response in [16] is -4% (inactive).
